Source: ChEMBL document CHEMBL4513216, “Probing the Open Global Health Chemical Diversity Library for Multistage-Active Starting Points for Next-Generation Antimalarials” (ACS Infect Dis, 2020)
The campaign covered roughly 69,000 compounds. About 8,600 (12%) showed an effect of 50% or more. The list comes from a sample in which strong results are over-represented; it also holds similar structures and randomly drawn compounds.

tested on: Plasmodium berghei; assay: Screen against P. berghei liver stage (PbLuc), transformed with Luciferase, at 10uM; assay type: functional, HepG2; conditions: tested at 10 uM

Row | Compound | INHIBITION [%]
1 | COC(=O)CCC(=O)NCc1cccnc1N1CCc2ccccc2C1 | -13.1
2 | Cc1cnn(-c2ccc(C(=O)N3CCN(C)CC3C)cc2)c1 (centres undefined) | -15.3
3 | Cc1cc(CCC(=O)NCc2ncc[nH]2)ccc1Br | 54.8
4 | O=S(=O)(Cc1c(F)cccc1Cl)Cc1nnnn1C1CC1 | 25.8
5 | COCC1CN(C(=O)c2ccccn2)Cc2nccn2C1 (centres undefined) | 11.5
6 | Cc1ccsc1CN(C)c1cc(N2CCCC2CO)ncn1 (centres undefined) | 18.6
7 | COCCNc1cc(-c2ccccc2CCN)c2cc[nH]c2n1 | 25.8
8 | Cc1noc([C@H]2C[C@H]3OCC[C@H]3N(S(C)(=O)=O)C2)n1 | -31.3
9 | CC(C)n1cc(CN2CCCN(C(=O)C3CCOC3)CC2)cn1 (centres undefined) | -29.1
10 | Cn1ccc(C(=O)N2CCc3[nH]nc(Nc4ccccc4)c3C2)n1 | 17.04
11 | CC(C)[C@H]1CN(Cc2ccccn2)C[C@@H]1NC(=O)CCS(C)(=O)=O | 28.2
12 | CC(C)NC(=O)Nc1ccc(CNCc2cccc(C#N)c2)cc1 | 43.7
13 | CN1CCC(c2nccnc2Nc2cnccn2)CC1 | 9.98
14 | C1CCC(CNC2CCSCC2)(N2CCOCC2)CC1 | 51.1
15 | O=C(NCC(O)COc1ccc(C(F)(F)F)cc1)Nc1nncs1 (centres undefined) | 14.8
16 | O=C(c1nc(N2CCCC2)ncc1Cl)N1CCN(Cc2ccsc2)CC1 | 72.1
17 | CCC(CC)CN1CCC2(CCCN(c3ncccn3)C2)C1 (centres undefined) | 62.5
18 | CCCc1ncc(CNC2(c3ccc(Cl)cc3)CC2)cn1 | 44.8
19 | CN(CCc1ccccc1)Cc1cc(C(=O)N2CCN(C)C(=O)C2)no1 | -13.2
20 | CN(Cc1ccc(Cl)c(F)c1)C(=O)c1ccncc1F | 36.2
21 | Cc1ccc(C(NCC(=O)N2CCNC(=O)C2)c2ccccc2)cc1 (centres undefined) | 29.4
22 | CCc1cnc(COc2ccc(OC3CCCCNC3=O)cc2)o1 (centres undefined) | 78.4
23 | CC(C)(C)c1n[nH]cc1CNCC1CCN(CC(F)(F)F)C1 (centres undefined) | -35.2
24 | COCCO[C@@H]1CCN(C(=O)c2ccc(C)o2)[C@@H]1Cc1cnn(C)c1 | 21.6
25 | N#Cc1cccc(OCCN2CCCC2C(=O)N2CCSCC2)c1 (centres undefined) | 55.3

Row | Compound | INHIBITION [%]
26 | CCCC(C)CS(=O)(=O)NCc1cccnc1OC (centres undefined) | 1.94
27 | CN(C)S(=O)(=O)N1CCC(c2ccnc(Nc3ccccn3)n2)C1 (centres undefined) | 29.5
28 | COc1cccc(CC2CN(C3CCN(C(C)=O)CC3)CCO2)c1 (centres undefined) | 1.81
29 | Cc1nn(C)c(Cl)c1C1CCCN1CC(=O)NC1CCCCC1 (centres undefined) | 14.7
30 | CC(Cn1ccnc1)NC(=O)N(C)Cc1ccco1 (centres undefined) | 81
31 | c1ccc(CN2CCC(CNc3ncnc4c3CCNCC4)CC2)cc1 | 28.7
32 | Cc1nc2c(C)cccc2cc1C(=O)N1CCC2(CCN(C)CC2)C1 | -17.7
33 | CNc1snc(C)c1C(=O)N1CCCC(n2cc(C)cn2)C1 (centres undefined) | 58.5
34 | CCN(CC(=O)NC(C)C)C(=O)c1ccc(-c2ccsc2)nc1C | 47
35 | COc1ncccc1CN1C[C@@H]2COC[C@]2(COc2ccccn2)C1 | -32
36 | CC[C@H]1N(CC2CCC2)CCC[C@]12CCC(=O)N2Cc1ccncc1 | 19.8
37 | CCc1nc(C)sc1CN1CCc2[nH]nc(-c3ccc(F)c(F)c3)c2C1 | 37.2
38 | Brc1ccc(CNCc2nnc3n2CCC3)s1 | 36.7
39 | Cc1ccc(CN2CC[C@@H]3[C@@H](CO[C@H]3CN3CCN(C)CC3)C2)s1 | -35.9
40 | COc1nn(C)c2c1CCCN(C(=O)c1cnccn1)C2 | 18.6
41 | NC(=O)CN1CCCC(c2nccnc2Oc2cccc(F)c2)C1 (centres undefined) | -39.4
42 | O=C(NCC1COC2(CCOCC2)O1)c1csc(-c2cccc(Cl)c2)n1 (centres undefined) | 15.5
43 | O=C(CCOc1ccc(Br)cc1)N1CCN(c2cnccn2)CC1 | 43.2
44 | O=C(NCc1ccco1)[C@@H]1CCO[C@@H]2CCN(c3ccncn3)C[C@H]21 | 10
45 | Cc1ncsc1C(=O)NCc1ccnc(OCC(F)(F)F)c1 | 73.05
46 | CC(=O)Nc1ccc(CNCC(O)c2ccccc2)cc1 (centres undefined) | 39.7
47 | Clc1ccc(CN2CCCCC2Cn2cncn2)c2ncccc12 (centres undefined) | 40.65
48 | CCN(Cc1ccoc1)c1ncc(S(N)(=O)=O)s1 | 20.8
49 | COCCC1(C(=O)O)CCCN(C(=O)c2cc(Cl)ccc2F)C1 (centres undefined) | 58.8
50 | OCCOCc1ncn2c1CN(Cc1cccs1)CCC2 | 21.8

Row | Compound | INHIBITION [%]
51 | Cc1cc(Nc2ccc(F)cn2)cc(C2CCN(Cc3ncc[nH]3)C2)n1 (centres undefined) | 42.6
52 | CCc1n[nH]c(C2CN(Cc3nnc(C4CC4)o3)CCO2)n1 (centres undefined) | 13.3
53 | Cc1nc(CCCNC(=O)c2cc(F)ccc2O)n[nH]1 | 46.6
54 | c1cnn(CC2CCCCN2c2ncnc3sccc23)c1 (centres undefined) | 18.2
55 | FC(F)CNc1cnc(C2CCCN2)cn1 (centres undefined) | 5.15
56 | CCOc1cc(C(=O)N2CCN(CC)CC2)cc2occc12 | 9.32
57 | Cc1ccsc1CN(CCCO)Cc1nc2ccccc2[nH]1 | 23.2
58 | COc1ccc(N(c2ccc(OC)cc2)c2ccc(C(=O)O)s2)cc1 | 69.3
59 | Cc1nc(C(C)C)sc1C(=O)N1CCN(C2CCSCC2)CC1 | -21.3
60 | CCC(Nc1nccc(C2CCCC2)n1)c1ccncc1 (centres undefined) | 84.1
61 | CSc1ccccc1C(=O)NCCCN1CCc2ccccc2C1 | 5.03
62 | Cc1nc(C(C)NC(=O)c2cn(CCC3CCCCC3)nn2)n[nH]1 (centres undefined) | 5.75
63 | CC(C)c1n[nH]c(C(=O)Nc2ccccn2)c1Br | 67.4
64 | Cc1ccc(NC(=O)NCC(c2cnn(C)c2)N(C)C)c(C)c1 (centres undefined) | 57.7
65 | COC(=O)C1CCN(C(=O)c2nnc3ccc(C)cc3n2)CC1 | 49.9
66 | Cc1ccc(N2CCN(C(=O)C3CN(C)C(=O)N3)CC2=O)cc1 (centres undefined) | 17.8
67 | Cc1nn(C)c2c(NCc3ccccc3F)nc(C3CC3)nc12 | 75.1
68 | Cc1ccc(C(=O)NCCS(=O)(=O)N2CCSCC2)o1 | 44.9
69 | Cc1cc(C)c2nc(CN3CCCC(c4cc[nH]n4)C3)cc(O)c2c1 (centres undefined) | 78.5
70 | CNC(=O)N1CCC2(CC1)CN(C)Cc1cc(F)ccc12 | 39.3
71 | COc1cccc(-c2noc(C3CCN(Cc4cccs4)C3)n2)c1 (centres undefined) | 49.6
72 | Cc1nc(CC(=O)N2CCN(CCOc3ccccc3)CC2)cs1 | 21.8
73 | CC(C)NC(=O)NCc1cc(-c2ccco2)n(CC(F)(F)F)n1 | 20.4
74 | Cn1ccc(C(=O)N2CCC(Cc3cccc4ncccc34)CC2)n1 | 42.6
